Source: PubChem (National Center for Advancing Translational Sciences (NCATS))
Most compounds without a hit are left out; they make up all but 2.3% or so of the library.
Tau FP inhib – inhibitors of human tau fibril formation; P10636; K18 P301L tau heparin fibrillization, Alexa594 FP, 6 h; Potency, µM (titrated, usually from 57.7 µM), inactives show at the top dose activity, negative = inhibition, most hits filed as inhibitors; 0.39% of 280,000 active; also: potency is read from the fitted curve at half-maximal effect; nearly all actives have a fitted effect of over 55% in size
Target sequence (P10636 561-689 P618L limits assumed): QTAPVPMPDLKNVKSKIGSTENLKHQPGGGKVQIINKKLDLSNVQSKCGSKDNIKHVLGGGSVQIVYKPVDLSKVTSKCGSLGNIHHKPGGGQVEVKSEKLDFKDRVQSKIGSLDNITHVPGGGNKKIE
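FP of Alexa 594-tau after heparin (20 uM) induction. Substrate: human K18 P301L, 15 uM unlabeled, 0.24 uM labeled. Buffer 100 mM sodium acetate pH 7. 6 hr, 37 C.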
Tau fibril ThT – inhibitors of human tau fibril formation, thioflavin T binding; recombinant tau K18 P301L, heparin-induced fibrillization, ThT fluorescence; Potency, µM (highest dose often 57.4 µM), for the others: at the top dose activity, negative = inhibition, most hits filed as inhibitors; 2.1% of 270,000 active; AID 1460; also: potency is read from the fitted curve at half-maximal effect; nearly all actives have a fitted effect of over 55% in size
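Using a mix of unlabeled (15 uM) and Alexa 594-labeled (0.24 uM) tau K18 P301L, heparin-triggered fibrillization over 6 hr at 37 C was scored by ThT fluorescence.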
Coupling enz – inhibits coupling enzyme system, counter-screen for aldolase hits. coupling enzyme system counterscreen, AmpLite Red fluorescence. activity change, negative = inhibition, % at 58.2 µM, hits read low. 0.67% of 290,000 active. AID 2472; in the data active = activity change below about -30%
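First, compound is pin-transferred into glyceraldehyde-3-phosphate coupling-enzyme reagent at 57.5 uM final and held 10 min at RT. Next, substrate, coupling system and AmpLite Red are added. After 20 min RT, fluorescence (525/598 nm) is read.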
Tau fluor counter – counter-screen for tau fibril formation inhibitors; AID 1463; tau K18 P301L (four-repeat tau fragment) Alexa594 fluorescence, heparin fibrillization; Potency, µM (highest dose often 57.7 µM), without a hit: top-dose activity change, negative = decrease; 0.93% of 280,000 active; also: potency is read from the fitted curve at half-maximal effect; nearly all actives have a fitted effect of over 55% in size
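Human K18 P301L tau (15 uM unlabeled plus 0.24 uM Alexa 594-labeled, final) in 100 mM sodium acetate pH 7 was mixed with compound and 20 uM heparin and incubated 6 hr at 37 C.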
USP1 inh – inhibitors of human USP1/UAF1 deubiquitinase. Potency, µM (titrated, usually from 57.1 µM), without a hit: top-dose activity change, negative = inhibition, usual class: inhibitors. O94782. recombinant USP1/UAF1, Ub-Rhodamine cleavage fluorescence. 0.23% of 390,000 active; also: potency is read from the fitted curve at half-maximal effect; nearly all actives have a fitted effect of over 60% in size
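Step one: compound is pinned into 1nM USP1/UAF1 in HEPES pH 7.8 buffer with TCEP. Step two: 15 min room-temperature incubation. Step three: Ub-Rho (150nM final) starts cleavage, tracked by fluorescence over six one-minute reads.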
Numbers without * were called inactive; ? = inconclusive; · = not tested or not shown; ! = not active in a repeat; [ ] = dose if it differs, or a comment. Unless noted, calls follow the shape of the dose curve; as a rule, active = well fitted curve in the direction sought with a large enough effect; inconclusive = small, poorly fitted or top-dose-only effect, or another doubt; inactive = no such curve, though single readings can be large; an effect the other way counts as inactive or inconclusive. % is scaled to controls: 0 for no effect and ±100 for the full control effect.

SMILES	Tau FP inhib	Tau fibril ThT	Coupling enz	Tau fluor counter	USP1 inh
O=C(Nc1ccc(Nc2ccccc2)cc1)Nc1ccccc1Cl	?	3.98µM*	0.5	3.98µM*[quencher]	-21.9%
Cc1c(O)c(CN2CCCC2)cc2c1oc(=O)c1ccccc12	10.0%	-9.8%	-0.8	-13.8%	2.8%
CN(C)S(=O)(=O)c1cccc(NC(=O)COC(=O)c2cc(-c3cccc(Br)c3)nc3ccccc23)c1	12.6µM*	8.8%	1.0	?	-15.4%
CCOc1c(O)ccc(/C=C2\SC(=S)NC2=O)c1[N+](=O)[O-]	?	10µM*	-2.8	?	?
Cc1ccc(N2CCN(C(=O)CCS(=O)(=O)c3cc4c(cc3Cl)NC(=O)CO4)CC2)c(C)c1	0.6%	-10.8%	·	?	-11.6%
CC(C)=CCC/C(C)=C/CO/N=C1/C[C@@H](O)[C@@H](O)[C@@H]2[C@H]3C(=O)N(c4ccc(F)cc4F)C(=O)[C@@H]3CC[C@@H]12	5.5%[11.6 µM]	-6.7%[11.5 µM]	0.1	-15.2%[11.6 µM]	·
CNc1oc(-c2cccc3ccccc23)nc1C#N	10.6%	-11.4%	1.0	-23.0%	-20.6%
C=CCN1C=C2C(=O)C(C)(OC(=O)CCC(=O)OC)C(=O)C(Br)=C2C=C1c1ccc(OC)cc1 (configuration not stated)	?	14.1µM*!	-41.0*!	-8.2%[11.6 µM]	31.6µM*
Cc1ccc(C)c(NC(=O)CSc2nc(=O)n(CCN(C)C)c3c2CCC3)c1	?	-8.1%	·	0.0%	-20.7%
O=C(NCCC1=CCCCC1)c1ccc2c(c1)N(Cc1ccccc1F)C(=O)c1ccccc1S2=O (configuration not stated)	-11.0%	-11.8%	·	-26.1%	-25.2%
COc1cc(NC(=O)Nc2ccccc2)c(OC)cc1NC(=O)CN1CCCCC1	?	?	-2.8	28.2µM*[quencher]	-26.0%
COc1cc(OC)c(NC(=O)c2csc3c2CCC(C)C3)cc1Cl (configuration not stated)	1.8%	-16.4%	·	-29.9%	-29.1%
Cc1cc(C)c2sc(N3CCN(C(=O)C4CC4)CC3)nc2c1	1.4%	?	·	2.9%	-8.9%
COc1ccc(NC2=C(c3ccccc3)C(=O)c3ccccc32)cc1Cl	-6.7%	-17.7%	·	?	?
Oc1cccc2c(NC(=S)Nc3ccc(OC(F)F)cc3)cccc12	?	11.2µM*	-48.4*	15.8µM*[quencher]	-17.1%
CCCCc1ccc(NC(=O)COc2cccc3c(=O)n(C)ccc23)cc1	-13.9%	-16.3%	·	-15.1%	-22.5%
CCc1cc2c(nc1CC)CCN(CC/C(C)=N/O[C@@H](C)CN1CCCCc3nc(C)c(C)cc31)C2	-9.8%[11.6 µM]	-16.5%[11.5 µM]	2.9	-9.5%[11.6 µM]	·
O=C(O)CSc1cc(C(=O)c2cc(F)ccc2O)cn2c(=O)c3c(-c4ccccc4)csc3nc12	-12.6%	28.2µM*	13.0	-25.3%	-17.3%
Cc1ccc(N2CC(c3nnc(NC(=O)c4ccco4)s3)CC2=O)cc1C (configuration not stated)	1.8%	5.4%	·	-0.1%	3.9%
Cc1ccc(CCNc2ncnc3onc(C)c23)cc1	-0.1%	1.2%	·	-6.1%	?
Oc1ccc(/C=N/Nc2ccc(Cl)nn2)c(O)c1O	·	·	-37.9*	·	?
CS(=O)(=O)c1ccc(Sc2nc3ccccc3s2)c([N+](=O)[O-])c1	9.7%	?	0.5	?	-18.9%
CC(=O)c1cccc(NCc2ccccc2-c2nnc(-c3ccccc3)o2)c1	-9.9%	-12.8%	·	?	-20.0%
O=C(O)COc1ccccc1C(Nc1cccnc1)c1cc(Cl)c2cccnc2c1O (configuration not stated)	31.6µM*	17.8µM*	-26.9	-25.3%	?
O=[N+]([O-])c1cc2oc3c(c2c(C=NCc2ccccc2)c1O)CCCC3	?	5.01µM*	-29.3	-11.5%	-21.3%
SMILES	Tau FP inhib	Tau fibril ThT	Coupling enz	Tau fluor counter	USP1 inh
CC1=NOC(=O)/C1=C\c1ccc(-c2cccc(Cl)c2)o1	3.0%	15.8µM*	3.9	?	?
COc1ccc(NS(=O)(=O)c2ccc(N3CCCC3)c(NC(=S)Nc3cccc(S(=O)(=O)N(C)C)c3)c2)cc1	?	25.1µM*	0.4	?	·
CCOc1cc(/C=N/NC(=O)c2ccc(-c3csc(Nc4ccc(C)cc4)n3)cc2)ccc1OCC(=O)O	7.2%	2.82µM*	3.2	?	-5.7%
Fc1ccc(Nc2nc(SCc3cccc(Cl)c3)nc3ccccc23)cc1	8.91µM*	11.4%	·	?	-24.3%
O=C(CNc1cccc2ccccc12)N/N=C/C(Br)=C/c1ccccc1	0.9%	?	-4.3	14.1µM*[quencher]	2.9%
COc1cccc(NC(=O)Cn2c(=O)n(-c3ccc(CC(=O)NCC4CCCO4)cc3)c(=O)c3ccccc32)c1 (configuration not stated)	3.3%	-10.7%	·	-25.0%	-16.0%
